Reference: PubChem BioAssay (NCATS)
Inconclusive results are not listed. The source made the active and inactive calls. Unless noted, calls come from the whole dose curve; as a rule, active = well fitted curve in the direction sought with a large enough effect; inconclusive = small, poorly fitted or top-dose-only effect, or another doubt; inactive = no such curve, though single readings can be large; an effect the other way counts as inactive or inconclusive.

Experiments:
[1] = molecular target: Lysosomal acid glucosylceramidase (Homo sapiens) (UniProt P04062); experiment: Glucocerebrosidase-p2 (AID 348; in the data active = potency below about 10 µM; note: potency is the fitted concentration of half-maximal effect); conditions: purified GBA, blue fluorogenic substrate, 40 min
Summary of the method: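 Normal human glucocerebrosidase (0.2 nM) with blue fluorogenic substrate (80 uM final) in citrate/phosphate pH 5.9 with 10mM sodium taurocholate, 0.01% tween-20; 40 min RT, NaOH/glycine stop; fluorescence Ex 365/Em 440; AC50 from a titration from 0.6 nM upwards.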

[2] = AP1 Signaling Pathway (AID 357; active = well fitted curve in either direction with a large enough effect, not every such curve was filed as active;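 note: ME-180 reporter cells stimulated with EGF at its EC50 level; % is set by controls: 0 for no effect and ±100 for the full control effect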); conditions: ME-180 AP-1-bla reporter, EGF-induced, beta-lactamase ratio, 5 h; at 7.69 µM (top of the series) unless noted
Summary of the method: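 First, ME-180 AP-1-bla cells were cultured overnight at 37 °C in low-serum Opti-MEM. Next, titrated compounds with EC50 EGF were incubated 5 hours. Finally, CCF4 was added for 2.5 hours and the 460/530 nm ratio recorded.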

[3] = molecular target: Cytochrome P450 1A2 (Homo sapiens) (UniProt P05177); experiment: p450-cyp1a2 (AID 410; calls by dose curve; note: potency is the fitted concentration of half-maximal effect;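 for activity change, negative = inhibition: -100% = full effect of reference inhibitor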); conditions: recombinant CYP1A2, luciferin-ME demethylation, luminescence; series mostly up to 57 µM
Summary of the method: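 Luminescent demethylation readout: Luciferin-ME (100uM, equal to Km) turned over by 20nM CYP1A2 for 60 min at room temperature after NADPH regeneration addition, following 10 min compound preincubation. Normalization used 57 uM furafylline as full inhibition.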

[4] = NFAT Signaling Pathway (AID 444; active = well fitted curve in either direction with a large enough effect, not every such curve was filed as active;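 note: carbachol stimulus at about its EC50 of 1 µM final; % is set by controls: 0 for no effect and ±100 for the full control effect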); conditions: Jurkat NFAT-bla M1, carbachol, beta-lactamase ratio, 5 h; at 7.69 µM (top of the series) unless noted
Summary of the method: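 Jurkat cells with NFAT-driven β-lactamase reporter and co-expressed M1 receptor, stimulated with carbachol (final 1 uM, ~EC50), compound titration, 5 h at 37 °C. CCF4 loaded 1 h at RT; 460/530 nm ratio gave %activity and AC50.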

[5] = Stat Signaling Pathway (AID 446; active = well fitted curve in either direction with a large enough effect, not every such curve was filed as active;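 note: ME-180 cervical cancer cells given 40 pM IL-6 alongside compound; SIE-controlled beta-lactamase reporter measured as 460/530 nm FRET emission ratio; % is set by controls: 0 for no effect and ±100 for the full control effect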); conditions: ME-180 (cervical carcinoma) SIE beta-lactamase reporter, IL-6 stimulated, 5 h; at 7.69 µM (top of the series) unless noted
Summary of the method: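 Overnight-plated ME-180 cells bearing a STAT Inducible Element beta-lactamase reporter; 5 h co-exposure to compound and 40 pM IL-6; values normalized to 300 pM IL-6 and 125 nM JAK inhibitor controls.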

[6] = molecular target: Glucocorticoid receptor (Homo sapiens) (UniProt P04150); experiment: GR-GFP Redistribution (AID 450;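 active = compounds whose dose series gives a full or clear partial fitted curve of increased nuclear translocation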; note: potency is the fitted concentration of half-maximal effect); conditions: U2OS GR-GFP nuclear translocation, laser cytometry, 2 h
[7] = molecular target: Glucocorticoid receptor (Homo sapiens) (UniProt P04150); experiment: GR-EFC Redistribution (AID 451; calls by dose curve; note: potency is the fitted concentration of half-maximal effect); conditions: CHO-K1 GR-EFC translocation, beta-gal luminescence, 2 h
Summary of the method: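 CHO-K1 cells expressing nuclear EA and GR-ED fragments of b-gal; compounds titrated up to 46 uM final, 2 h at 37 C. GR nuclear translocation read as complemented b-gal luminescence after 1 h RT detection.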

[8] = molecular target: Mitogen-activated protein kinase 10 (Mus musculus) (UniProt Q61831); experiment: JNK3 AlphaScreen Assay (AID 530; active = well fitted curve in either direction with a large enough effect, not every such curve was filed as active;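 note: kinase came from lysate of stimulated human HepG2 cells; signal reports phosphorylation of biotinylated GST-cJun 1-79 at Ser73 with 10 µM ATP; % is set by controls: 0 for no effect and ±100 for the full control effect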); conditions: JNK3 lysate, c-Jun phosphorylation; series mostly up to 57.1 µM
Summary of the method: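 Activity was read by AlphaScreen after JNK3-containing HepG2 lysate (cytokine pre-activated) phosphorylated biotinylated GST-cJun with 10 uM ATP at room temperature. Phospho-Ser73 cJun antibody with Protein-A acceptor beads provided detection.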

[9] = molecular target: 3',5'-cyclic-AMP phosphodiesterase 4B (Homo sapiens) (UniProt Q07343); experiment: qHTS Assay for Inhibitors of PDE-IV (AID 607; active = well fitted activation curve with a large enough effect in the main read-out, with a control signal flat, not every such curve was filed as active; note: % of control where 0% means no effect); conditions: HEK293 ACTOne CNG channel cells, membrane potential fluorescence; series mostly up to 22.9 µM
Summary of the method: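 Live HEK293 cells with a modified cyclic nucleotide-gated (CNG) channel report intracellular cAMP via membrane-potential dye fluorescence (ex 535/em 590 nm). Endogenous PDE-IV was targeted. Compounds were tested at up to 22.9 uM final; RO 20-1724 100 uM served as control.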

[10] = molecular target: Cytochrome P450 3A4 (Homo sapiens) (UniProt P08684); experiment: qHTS Assay for Activators of Cytochrome P450 3A4 (AID 885); conditions: recombinant CYP3A4, Luciferin-PPXE luminescence, 60 min; series mostly up to 57.1 µM; note: nearly all actives have a fitted effect of over 65% in size
Summary of the method: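 Using 20nM recombinant human CYP3A4 in potassium phosphate (200mM), substrate Luciferin-PPXE at 25uM, luminescent luciferin detection followed a 60-min RT NADPH reaction; data scaled to 57 uM ketoconazole.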

[11] = molecular target: Dual specificity protein kinase CLK4 (Homo sapiens) (UniProt Q9HAZ1); experiment: qHTS Assay for Inhibitors of CDC-like Kinase 4 (Kinase-Glo Assay) (AID 1770); conditions: recombinant Clk4, Kinase-Glo ATP depletion luminescence; series mostly up to 66.7 µM; note: % is set by controls: 0 for no effect and ±100 for the full control effect; nearly all actives have a fitted effect of over 65% in size
Summary of the method: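 Recombinant human Clk4 (25 nM) phosphorylated RS repeat peptide (100 uM) with 1 uM ATP in Tris pH 7.5/MgCl2/EGTA/DTT/Triton buffer for 4.5 h at room temperature. Residual ATP was quantified by Kinase-Glo luciferase luminescence.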

[12] = molecular target: Dual specificity protein kinase CLK4 (Homo sapiens) (UniProt Q9HAZ1); experiment: qHTS Assay for Inhibitors of CDC-like Kinase 4 (ADP-Glo Assay) (AID 1771); conditions: recombinant CLK4, ADP-Glo luminescence; series mostly up to 80 µM; note: % is set by controls: 0 for no effect and ±100 for the full control effect; nearly all actives have a fitted effect of over 70% in size
Summary of the method: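 ADP production was read by ADP-Glo luminescence after residual ATP depletion, following 1 h room-temperature reaction of 25 nM Clk4, 1 uM ATP and 100 uM RS peptide with MgCl2, EGTA, DTT and Triton X-100.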

[13] = molecular target: Dual specificity protein kinase CLK4 (Homo sapiens) (UniProt Q9HAZ1); experiment: qHTS Assay for Inhibitors of CDC-like Kinase 4 (ADP-FP Assay) (AID 1795); conditions: Transcreener ADP fluorescence polarization; series mostly up to 50 µM; note: % is set by controls: 0 for no effect and ±100 for the full control effect; nearly all actives have a fitted effect of over 60% in size
Summary of the method: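 Recombinant human Clk4 (6.25 nM) phosphorylated RS repeat peptide (100 uM) with 1 uM ATP in Tris pH 7.5/MgCl2/EGTA/DTT/Triton buffer for one hour. ADP was quantified by Transcreener competitive fluorescence polarization against an ADP calibration curve.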

[14] = molecular target: Ubiquitin carboxyl-terminal hydrolase 1 (Homo sapiens) (UniProt O94782); experiment: Inhibitors of USP1/UAF1: Pilot qHTS (AID 504865); conditions: purified USP1/UAF1, Ub-rhodamine cleavage fluorescence; series mostly up to 54.9 µM;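 note: rhodamine fluorescence freed from ubiquitin-rhodamine substrate followed over time; top concentration of the series differs between compounds; % is set by controls: 0 for no effect and ±100 for the full control effect; nearly all actives have a fitted effect of over 35% in size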
Summary of the method: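 USP1/UAF1 complex (1nM) preincubated with compound 15 min at room temperature, then Ub-Rho substrate (150nM final) added. Fluorescence read kinetically at 480/540 nm, 6 reads every 60 seconds. Buffer: 50mM HEPES pH 7.8, 0.5mM EDTA, 0.1 mg/ml BSA, 1mM TCEP, 0.01% Tween-20.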

[15] = Primary qHTS for small molecule stabilizers of the endoplasmic reticulum resident proteome: Secreted ER Calcium Modulated Protein (SERCaMP) assay (AID 1508630); conditions: SH-SY5Y GLuc-SERCaMP (Gaussia luciferase released on ER calcium loss) secretion, thapsigargin, luminescence; series mostly up to 38.4 µM; note: % is set by controls: 0 for no effect and ±100 for the full control effect
Summary of the method: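 The SH-SY5Y reporter protocol was run at 3 concentrations up to 38.3 uM (primary) or 11 concentrations (follow-up): 16 h compound, 100 nM thapsigargin for 4 h, then extracellular luciferase luminescence.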

Glucocorticoid receptor (Homo sapiens), sequence (P04150 whole entry, looked up, the tested form may be a part): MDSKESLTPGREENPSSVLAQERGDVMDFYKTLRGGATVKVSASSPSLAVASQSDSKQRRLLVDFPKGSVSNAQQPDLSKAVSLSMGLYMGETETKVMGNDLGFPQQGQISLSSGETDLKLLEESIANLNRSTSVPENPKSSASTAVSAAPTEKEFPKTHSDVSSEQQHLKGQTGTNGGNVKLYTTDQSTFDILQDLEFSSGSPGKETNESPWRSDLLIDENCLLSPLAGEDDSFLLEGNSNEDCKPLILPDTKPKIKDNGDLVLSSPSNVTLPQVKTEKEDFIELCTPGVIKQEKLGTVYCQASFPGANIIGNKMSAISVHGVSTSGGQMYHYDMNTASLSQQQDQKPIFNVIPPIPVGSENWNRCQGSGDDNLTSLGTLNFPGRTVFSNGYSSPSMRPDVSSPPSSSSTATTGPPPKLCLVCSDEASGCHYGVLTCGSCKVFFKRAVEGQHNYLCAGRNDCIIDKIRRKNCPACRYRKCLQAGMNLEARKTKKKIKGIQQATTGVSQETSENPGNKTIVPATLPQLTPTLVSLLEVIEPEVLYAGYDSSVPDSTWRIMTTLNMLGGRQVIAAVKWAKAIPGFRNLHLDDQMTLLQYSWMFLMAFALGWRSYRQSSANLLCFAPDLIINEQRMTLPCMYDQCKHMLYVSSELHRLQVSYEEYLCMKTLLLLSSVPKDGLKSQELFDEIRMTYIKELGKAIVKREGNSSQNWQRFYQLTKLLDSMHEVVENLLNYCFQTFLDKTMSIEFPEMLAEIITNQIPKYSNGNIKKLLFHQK
Lysosomal acid glucosylceramidase (Homo sapiens), sequence (P04062 whole entry, looked up): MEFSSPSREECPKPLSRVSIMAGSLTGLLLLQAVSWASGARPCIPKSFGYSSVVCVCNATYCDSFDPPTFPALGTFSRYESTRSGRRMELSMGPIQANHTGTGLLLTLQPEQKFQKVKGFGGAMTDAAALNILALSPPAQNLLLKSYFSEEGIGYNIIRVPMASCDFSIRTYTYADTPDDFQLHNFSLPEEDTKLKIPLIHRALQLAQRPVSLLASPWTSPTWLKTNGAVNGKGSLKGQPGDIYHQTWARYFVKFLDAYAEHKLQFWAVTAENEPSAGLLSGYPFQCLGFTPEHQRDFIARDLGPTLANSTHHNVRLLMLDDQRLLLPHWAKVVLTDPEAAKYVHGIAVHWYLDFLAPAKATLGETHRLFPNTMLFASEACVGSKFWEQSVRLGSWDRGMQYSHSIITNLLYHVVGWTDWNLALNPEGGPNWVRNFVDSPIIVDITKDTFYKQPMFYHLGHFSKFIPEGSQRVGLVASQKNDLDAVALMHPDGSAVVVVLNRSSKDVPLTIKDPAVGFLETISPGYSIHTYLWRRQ
Ubiquitin carboxyl-terminal hydrolase 1 (Homo sapiens), sequence (O94782 whole entry, looked up): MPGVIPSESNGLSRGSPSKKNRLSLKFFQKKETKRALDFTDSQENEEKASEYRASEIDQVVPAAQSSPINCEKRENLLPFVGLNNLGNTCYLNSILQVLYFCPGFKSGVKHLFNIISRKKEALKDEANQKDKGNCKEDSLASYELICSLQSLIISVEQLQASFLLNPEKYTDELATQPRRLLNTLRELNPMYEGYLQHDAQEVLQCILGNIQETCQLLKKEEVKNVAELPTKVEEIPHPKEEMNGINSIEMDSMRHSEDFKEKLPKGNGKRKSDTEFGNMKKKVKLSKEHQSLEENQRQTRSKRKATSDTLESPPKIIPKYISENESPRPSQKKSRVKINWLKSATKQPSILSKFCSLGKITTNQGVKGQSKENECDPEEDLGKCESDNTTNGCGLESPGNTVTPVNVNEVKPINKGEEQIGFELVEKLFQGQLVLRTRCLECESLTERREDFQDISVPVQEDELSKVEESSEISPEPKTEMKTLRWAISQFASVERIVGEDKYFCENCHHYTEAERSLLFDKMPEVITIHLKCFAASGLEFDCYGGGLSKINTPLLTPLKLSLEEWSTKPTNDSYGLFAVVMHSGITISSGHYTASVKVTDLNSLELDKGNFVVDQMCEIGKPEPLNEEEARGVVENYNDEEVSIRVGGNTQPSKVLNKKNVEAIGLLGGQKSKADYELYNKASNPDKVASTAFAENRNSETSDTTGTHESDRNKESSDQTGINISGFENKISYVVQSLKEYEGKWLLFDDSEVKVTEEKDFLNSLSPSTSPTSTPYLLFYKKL
3',5'-cyclic-AMP phosphodiesterase 4B (Homo sapiens), sequence (Q07343 whole entry, looked up): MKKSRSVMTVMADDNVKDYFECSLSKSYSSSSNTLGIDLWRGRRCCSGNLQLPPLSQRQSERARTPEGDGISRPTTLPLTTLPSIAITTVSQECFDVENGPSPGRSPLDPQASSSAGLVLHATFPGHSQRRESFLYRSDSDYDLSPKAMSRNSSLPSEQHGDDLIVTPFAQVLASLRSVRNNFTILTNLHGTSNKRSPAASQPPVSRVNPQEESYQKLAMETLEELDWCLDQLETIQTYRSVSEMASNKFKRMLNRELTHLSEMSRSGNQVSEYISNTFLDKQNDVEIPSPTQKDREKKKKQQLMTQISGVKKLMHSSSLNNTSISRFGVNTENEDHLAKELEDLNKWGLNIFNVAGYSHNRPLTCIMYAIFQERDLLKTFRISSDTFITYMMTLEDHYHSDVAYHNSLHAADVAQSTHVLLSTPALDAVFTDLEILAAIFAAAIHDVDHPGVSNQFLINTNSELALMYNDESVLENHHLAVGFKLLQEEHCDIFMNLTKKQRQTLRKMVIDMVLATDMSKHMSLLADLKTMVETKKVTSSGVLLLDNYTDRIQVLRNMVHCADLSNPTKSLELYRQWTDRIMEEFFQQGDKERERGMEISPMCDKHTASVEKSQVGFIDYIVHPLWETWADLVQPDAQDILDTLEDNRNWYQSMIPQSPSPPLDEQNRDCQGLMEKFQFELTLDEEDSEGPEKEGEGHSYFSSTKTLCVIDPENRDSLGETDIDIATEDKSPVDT
Cytochrome P450 1A2 (Homo sapiens), sequence (P05177 whole entry, looked up): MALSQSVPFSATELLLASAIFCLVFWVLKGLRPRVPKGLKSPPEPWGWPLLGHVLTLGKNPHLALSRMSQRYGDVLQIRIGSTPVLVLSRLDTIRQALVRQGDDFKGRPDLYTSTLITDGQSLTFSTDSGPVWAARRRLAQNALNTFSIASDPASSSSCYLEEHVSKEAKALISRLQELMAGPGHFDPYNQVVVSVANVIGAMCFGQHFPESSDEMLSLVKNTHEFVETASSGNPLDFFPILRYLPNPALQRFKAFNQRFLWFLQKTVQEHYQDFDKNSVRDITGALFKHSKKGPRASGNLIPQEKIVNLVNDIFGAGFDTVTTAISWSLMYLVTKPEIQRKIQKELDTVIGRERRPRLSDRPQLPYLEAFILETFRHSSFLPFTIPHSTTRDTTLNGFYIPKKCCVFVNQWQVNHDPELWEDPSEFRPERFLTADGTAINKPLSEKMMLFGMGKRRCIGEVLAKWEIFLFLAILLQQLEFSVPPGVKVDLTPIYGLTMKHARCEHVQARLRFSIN
Dual specificity protein kinase CLK4 (Homo sapiens), sequence (Q9HAZ1 whole entry, looked up): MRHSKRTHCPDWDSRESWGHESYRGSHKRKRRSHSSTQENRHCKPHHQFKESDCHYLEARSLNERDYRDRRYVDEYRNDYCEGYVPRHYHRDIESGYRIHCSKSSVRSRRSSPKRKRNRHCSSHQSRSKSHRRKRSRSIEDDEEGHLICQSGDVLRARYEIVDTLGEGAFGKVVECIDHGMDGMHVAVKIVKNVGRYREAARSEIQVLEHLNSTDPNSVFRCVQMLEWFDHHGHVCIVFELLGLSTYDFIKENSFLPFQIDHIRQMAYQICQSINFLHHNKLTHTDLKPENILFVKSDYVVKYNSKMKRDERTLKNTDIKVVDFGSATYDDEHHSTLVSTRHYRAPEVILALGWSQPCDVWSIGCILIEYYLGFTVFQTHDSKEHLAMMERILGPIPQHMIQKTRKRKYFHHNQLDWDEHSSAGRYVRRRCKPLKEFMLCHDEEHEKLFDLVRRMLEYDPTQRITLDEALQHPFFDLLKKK
Cytochrome P450 3A4 (Homo sapiens), sequence (P08684 whole entry, looked up): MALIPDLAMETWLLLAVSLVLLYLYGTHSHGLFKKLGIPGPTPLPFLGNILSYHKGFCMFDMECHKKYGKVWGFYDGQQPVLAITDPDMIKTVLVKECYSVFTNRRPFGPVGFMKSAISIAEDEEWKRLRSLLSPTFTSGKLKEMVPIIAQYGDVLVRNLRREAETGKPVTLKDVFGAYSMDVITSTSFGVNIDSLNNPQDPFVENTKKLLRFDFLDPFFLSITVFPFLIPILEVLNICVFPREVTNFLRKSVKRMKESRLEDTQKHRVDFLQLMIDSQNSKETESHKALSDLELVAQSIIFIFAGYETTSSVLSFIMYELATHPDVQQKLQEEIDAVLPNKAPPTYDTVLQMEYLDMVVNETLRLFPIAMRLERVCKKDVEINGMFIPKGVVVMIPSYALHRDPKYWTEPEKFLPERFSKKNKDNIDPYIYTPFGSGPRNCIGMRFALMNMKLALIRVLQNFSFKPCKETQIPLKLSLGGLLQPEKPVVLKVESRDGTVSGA

Cc1cnc(CNc2ccnc(-c3ccoc3)n2)cn1
active: Potency [3] 12.6 µM
inactive: Potency [1] > 11.4 µM | activity change, negative = inhibition [2] 16.3% | activity change, negative = inhibition [4] -4.07% | activity, negative = inhibition [5] 7.07% | Potency [6] > 46 µM | Potency [7] > 46 µM | Potency [8] | Potency [9] | Potency [10] | Potency [11] | Potency [12] | Potency [13] | Potency [14] | outcome [15]

COc1cccc(Cn2c(=O)c(-c3ccc(Cl)cc3)nc3cnc(OC)nc32)c1
active: Potency [3] 3.98 µM
inactive: Potency [1] > 11.4 µM | activity change, negative = inhibition [2] -15.4% | activity change, negative = inhibition [4] 8.55% | activity, negative = inhibition [5] 4.34% | Potency [6] > 9.22 µM | Potency [7] > 46 µM | Potency [8] | Potency [11] | Potency [12] | Potency [13] | Potency [14] | outcome [15]

COCCn1c(=O)c(-c2cccc(Cl)c2)nc2cncnc21
active: Potency [3] 0.631 µM
inactive: Potency [1] > 11.4 µM | activity change, negative = inhibition [2] -9.58% | activity change, negative = inhibition [4] 12.1% | activity, negative = inhibition [5] -4.06% | Potency [6] > 9.22 µM | Potency [7] > 46 µM | Potency [8] | Potency [9] | Potency [10] | Potency [11] | Potency [12] | Potency [13] | Potency [14] | outcome [15]

CN(C)c1ncc2nc(-c3cccs3)c(=O)n(-c3ccccc3)c2n1
active: Potency [3] 31.6 µM
inactive: Potency [1] > 11.4 µM | activity change, negative = inhibition [2] -9.21% | activity change, negative = inhibition [4] 6.03% | activity, negative = inhibition [5] 21.3% | Potency [6] > 9.22 µM | Potency [7] > 46 µM | Potency [8] | Potency [11] | Potency [12] | Potency [13] | Potency [14] | outcome [15]

c1ccc(CNc2ncncc2-c2cccnc2)cc1
active: Potency [3] 2.51 µM
inactive: Potency [1] > 11.4 µM | activity change, negative = inhibition [2] 1.26% | activity change, negative = inhibition [4] -2.51% | activity, negative = inhibition [5] -3.91% | Potency [6] > 46 µM | Potency [7] > 46 µM | Potency [8] | Potency [9] | Potency [10] | Potency [11] | Potency [12] | Potency [13] | Potency [14] | outcome [15]

CC(=O)NCCNc1nc(-c2ccc(C(=O)N(C)C)cc2)nc2ccccc12
inactive: Potency [1] > 11.4 µM | activity change, negative = inhibition [2] 3.64% | Potency [3] | activity change, negative = inhibition [4] 9.74% | activity, negative = inhibition [5] 11.4% | Potency [6] > 46 µM | Potency [7] > 46 µM | Potency [8] | Potency [9] | Potency [11] | Potency [12] | Potency [13] | Potency [14] | outcome [15]
